14 compounds from PubChem BioAssay (NCI) can be followed below.

Among the test systems are T-47D breast; BT-549 breast; MDA-MB-435 melanoma; SW-620 colon; MCF7 breast; HCT-116 colon; HCC-2998 colon; KM12 colon.
Assay in all cases: NCI-60 one-dose screen, 48 h (100 = growth as untreated, 0 = no growth, -100 = all killed)
Holding throughout (details): 10 µM unless noted

About 83,000 compounds went through this panel and 20% of them were active in at least one assay; those are over-represented in the sample as a whole.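 Assay: single dose, 48 h. Readout: percent growth (0 = no net growth; negative = cell death). Active: <10.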 Values without a mark were called inactive. Activity calls are given as the source filed them.

Regarding `COc1cc2c(cc1OCCCCC(=O)Nc1ccc(-c3nc4ccccc4s3)cc1)N=C[C@@H]1CCCN1C2=O`, the growth in the assay with T-47D breast was 14.7%; in the assay with BT-549 breast, -76.4% (active); in the assay on MDA-MB-435 melanoma, -70.8% (active); in the assay on SW-620 colon, -16.9% (active); in the assay on MCF7 breast it was 1.14% (active); with HCT-116 colon it was 5.56% (active). Moreover, the growth in the assay on HCC-2998 colon was -62% (active); in the assay with KM12 colon it was -58.7% (active).

For the compound `Nc1nccc2c1ccn2-c1ccc(NC(=O)Nc2cccc(C(F)(F)F)c2)cc1`, the growth in the assay with T-47D breast is 85.1%; in the assay on BT-549 breast, 96.5%; in the assay with MDA-MB-435 melanoma, 96.6%; with SW-620 colon, 103%; in the assay with MCF7 breast, 86.8%; in the assay with HCT-116 colon, 76.8%. The growth was 115% in the assay on HCC-2998 colon and 75.1% in the assay with KM12 colon.

Consider `O=C1OC(c2ccc(-c3ccccc3)cc2)=C/C1=C/C=C/c1ccccc1`, for which the growth was 101% with T-47D breast; 111% with BT-549 breast; 106% in the assay with MDA-MB-435 melanoma; 97% in the assay with SW-620 colon; 87.9% in the assay with MCF7 breast; 88% in the assay with HCT-116 colon. Besides, the figures for the growth with HCC-2998 colon and in the assay on KM12 colon were 106% and 103%, respectively.

For the compound `COc1ccc2c(c1)O/C(=C/c1ccc(OCC(=O)Nc3ccc(S(N)(=O)=O)cc3)cc1)C2=O`, the growth in the assay on T-47D breast is 97.2%; with BT-549 breast, 99.6%; in the assay on MDA-MB-435 melanoma, 103%; in the assay with SW-620 colon, 107%; in the assay with MCF7 breast, 104%; with HCT-116 colon, 95.2%. Further, the growth in the assay on HCC-2998 colon is 105%; in the assay with KM12 colon, 99.5%.

Take `O=C(O)c1ccc(-n2cc(/C=N/Nc3ccc(Cl)cc3)c(-c3ccc(F)c(F)c3)n2)cc1`: the growth with T-47D breast was 65.9%; in the assay with BT-549 breast, 70%; in the assay on MDA-MB-435 melanoma it was 86.5%; with SW-620 colon it was 61.3%; in the assay on MCF7 breast, 46.5%; with HCT-116 colon, 47.5%. Also, the figures for the growth in the assay with HCC-2998 colon and in the assay on KM12 colon were 82.6% and 69.2%, respectively.

With `O=C(N/N=C/c1ccccc1O)c1ccccc1O`, the growth in the assay on T-47D breast is 25.7%; in the assay on BT-549 breast it was 34%; with MDA-MB-435 melanoma it was 63%; in the assay with SW-620 colon, 41.4%; in the assay on MCF7 breast, 11.1%; with HCT-116 colon, 26.7%. Also, the growth is 43% in the assay on HCC-2998 colon and 33.5% in the assay on KM12 colon.

In the case of `COc1ccc(/C=C/C(=O)c2ccc(-n3cc(CN4CCN(c5cc6c(cc5F)c(=O)c(C(=O)O)cn6C5CC5)CC4)nn3)cc2)cc1OC`, the growth in the assay on T-47D breast was 28.1%; in the assay with BT-549 breast it was 51%; with MDA-MB-435 melanoma it was 5.4% (active); in the assay with SW-620 colon, 9.41% (active); with MCF7 breast, 16.1%; with HCT-116 colon it was -39.5% (active). For the same compound, the growth with HCC-2998 colon was -39.7% (active); with KM12 colon it was 8.81% (active).

Turning to `CCn1c(C)nc([N+](=O)[O-])c1Sc1nc(N)nc2nc[nH]c12`, the growth with T-47D breast was 44.8%; with BT-549 breast, 47.9%; in the assay on MDA-MB-435 melanoma, 25.3%; with SW-620 colon, 39.4%; in the assay on MCF7 breast it was 14.5%; with HCT-116 colon, 16%. Besides, the growth is 30.6% in the assay on HCC-2998 colon and 21.2% with KM12 colon.

Turning to `COc1ccccc1N1CCN(CC(O)COc2c(Br)c(Br)c(Br)c3c2OC(C)(C)C3)CC1` (configuration not stated), the growth is 39.8% in the assay on T-47D breast; 98.6% in the assay on BT-549 breast; 37.2% in the assay with MDA-MB-435 melanoma; 33.3% in the assay with SW-620 colon; 26.8% with MCF7 breast; 27.4% with HCT-116 colon. The growth in the assay with HCC-2998 colon was 39.9%; with KM12 colon, 35.7%.

As for `CCCCOc1c(N)cc(Cl)cc1C(=O)OCCN(CC)CC`, the growth in the assay with T-47D breast was 99.8%; in the assay with BT-549 breast it was 76.5%; in the assay on MDA-MB-435 melanoma, 111%; in the assay on SW-620 colon it was 99.2%; in the assay with MCF7 breast it was 93.3%; in the assay on HCT-116 colon, 80.3%. Moreover, the growth with HCC-2998 colon was 109%; with KM12 colon, 104%.

As for `O=S(=O)(CCN1CCOCC1)Nc1cncc(-c2ccc3ncnc(Nc4ccc(F)c(Cl)c4)c3c2)c1`, the growth with T-47D breast is -17.9% (active); with BT-549 breast it was 49.7%; in the assay on MDA-MB-435 melanoma, 87.2%; in the assay with SW-620 colon, 90.2%; with MCF7 breast, 47.3%; in the assay on HCT-116 colon it was 56.1%. The growth in the assay on HCC-2998 colon is 74.4%; in the assay on KM12 colon, 95.9%.

Take `O=C(Nc1ccc(-n2cc(-c3ccncc3)c(-c3ccc(O)c(Cl)c3)n2)cc1)Nc1ccc(Cl)c(C(F)(F)F)c1`: the growth with T-47D breast was 29.2%; in the assay with BT-549 breast it was -19.4% (active); in the assay with MDA-MB-435 melanoma, -0.731% (active); with SW-620 colon it was 19.6%; in the assay on MCF7 breast, 15%; in the assay with HCT-116 colon, 6.73% (active). Further, the growth in the assay with HCC-2998 colon was 22%; in the assay with KM12 colon, 6.77% (active).

Regarding `CC1(C)N=C(N)N=C(N)N1c1ccc(OCC(=O)Nc2ccccc2)c(Cl)c1`, the growth is 70% with T-47D breast; 40.6% in the assay on BT-549 breast; 25.2% in the assay with MDA-MB-435 melanoma; 33% in the assay with SW-620 colon; 28.4% in the assay on MCF7 breast; 19.2% in the assay on HCT-116 colon. The growth with HCC-2998 colon is 29.5%; in the assay with KM12 colon, 18.1%.

On to `CC1OC(n2c3ccccc3c3c4c(c5c6ccccc6[nH]c5c32)C(=O)N(CCN[C@@H]2CCC[C@H]2N)C4=O)CC(O)C1O` (some centres not stated), for which the growth in the assay on T-47D breast is 19.6%; in the assay with BT-549 breast, 23.8%; in the assay on MDA-MB-435 melanoma, 18.4%; with SW-620 colon, 5.32% (active); in the assay with MCF7 breast it was -34% (active); with HCT-116 colon, 9.41% (active). Besides, the growth was -9.5% (active) in the assay with HCC-2998 colon and 14.7% in the assay with KM12 colon.
